The panel holds about 79,000 compounds, 15% with a hit somewhere; the sample as a whole holds those more often. The source made the active and inactive calls. No stated cut-off is given here; in the data, active means growth inhibition above about 70%; inactive means the rest.
What was measured:
[1] = NCI Yeast Anticancer Drug Screen. Data for the rad50 strain (AID 155);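 further: 0% = growth of vehicle-only cultures of the same strain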; conditions: S. cerevisiae rad50 strain growth inhibition, hits give high values
How it was run: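 DNA repair mutant yeast, compound exposure, growth read-out; inhibition is taken relative to vehicle.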

[2] = NCI Yeast Anticancer Drug Screen. Data for the mec2-1 strain (AID 157); conditions: S. cerevisiae mec2-1 strain, hits give high values
How it was run: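 Test agents were screened against the mec2-1 yeast strain, with defined DNA repair or cell cycle alteration. Growth was scored as inhibition against vehicle-only controls.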

[3] = NCI Yeast Anticancer Drug Screen. Data for the sgs1 mgt1 strain (AID 161);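 further: 0% = growth of cultures given vehicle only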; conditions: S. cerevisiae sgs1 mgt1 strain, hits give high values
How it was run: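 Test agents were incubated with a DNA-repair-mutant yeast strain. Growth was then read and compared against vehicle-treated controls.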

[4] = NCI Yeast Anticancer Drug Screen. Data for the cln2 rad14 strain (AID 165);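 further: 0% = growth equal to vehicle treated cultures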; conditions: S. cerevisiae cln2 rad14 strain, hits give high values
How it was run: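 Growth of compound-exposed yeast (cln2 rad14 genotype) measured and expressed as inhibition relative to vehicle.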

[5] = NCI Yeast Anticancer Drug Screen. Data for the bub3 strain (AID 167); conditions: S. cerevisiae bub3 mutant strain, hits give high values
How it was run: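 In this screen, a yeast mutant lacking normal mitotic checkpoint function is challenged with compound. Relative growth versus vehicle gives the inhibition value.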

[6] = NCI Yeast Anticancer Drug Screen. Data for the mlh1 rad18 strain (AID 175); conditions: S. cerevisiae mlh1 rad18 strain growth inhibition, hits give high values
How it was run: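 In this whole-cell yeast screen, a strain with altered DNA damage repair is challenged with compound, and its growth is measured against matched vehicle-treated controls.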

[7] = at 5.0 µM (retest, dose inferred, filed as 0.5)
[8] = at 50.0 µM (retest, dose inferred, filed as 5.0)

Measured: growth inhibition

CCN(CC)CCOc1ccc(/C=C(\C#N)c2ccc(OC)cc2)cc1
active: [1]; [8] 83% | [1]; at 50.0 µM 74.5% | [2]; [8] 96% | [3]; [8] 97% | [3]; at 50.0 µM 85.9% | [4]; [8] 90% | [4]; at 50.0 µM 82.8% | [5]; [8] 95% | [6]; [8] 84% | [6]; at 50.0 µM 75.8%
inactive: [1]; [7] 24% | [2]; [7] 17% | [2]; at 50.0 µM 62.5% | [3]; [7] 40% | [4]; [7] 34% | [5]; [7] 44% | [5]; at 50.0 µM 68.5% | [6]; [7] 24%

CCOC(=O)C(NC(=O)C(CO)n1c(-c2ccccc2)c(-c2ccccc2)oc1=O)C(=O)OCC (stereo not given)
inactive: [1]; [7] 7% | [1]; [8] 42% | [1]; at 50.0 µM 43.6% | [2]; [7] 2% | [2]; [8] 19% | [2]; at 50.0 µM 26.4% | [3]; [7] -2% | [3]; [8] 35% | [3]; at 50.0 µM 41.5% | [4]; [7] -1% | [4]; [8] 51% | [4]; at 50.0 µM -1.9% | [5]; [7] 1% | [5]; [8] 51% | [5]; at 50.0 µM 22.2% | [6]; [7] 1% | [6]; [8] 20% | [6]; at 50.0 µM 53.1%

Cc1ccc(O)c2c(NCCCCCCNc3cc(C)[n+](C)c4c(C)ccc(O)c34)cc(C)[n+](C)c12
active: [1]; [8] 87% | [1]; at 50.0 µM 89% | [2]; [8] 76% | [2]; at 50.0 µM 90.4% | [3]; [8] 71% | [3]; at 50.0 µM 92.7% | [4]; at 50.0 µM 72.7% | [5]; [8] 76% | [5]; at 50.0 µM 77.5% | [6]; [8] 84% | [6]; at 50.0 µM 90.2%
inactive: [1]; [7] -1% | [2]; [7] 0% | [3]; [7] -1% | [4]; [7] 5% | [4]; [8] 60% | [5]; [7] -6% | [6]; [7] -2%

CC(=O)ON=C1C=CC(=C(C#N)c2ccccc2)C=C1
active: [1]; [8] 99% | [1]; at 50.0 µM 97.2% | [2]; [8] 100% | [2]; at 50.0 µM 99.1% | [3]; [8] 100% | [4]; [7] 88% | [4]; [8] 100% | [4]; at 50.0 µM 98.2% | [5]; [7] 72% | [5]; [8] 100% | [6]; [8] 99% | [6]; at 50.0 µM 99.5%
inactive: [1]; [7] 44% | [2]; [7] 41% | [3]; [7] 46% | [3]; at 50.0 µM 64.1% | [5]; at 50.0 µM 66.3% | [6]; [7] 49%

COc1ccc2nc3cc(Cl)ccc3c(NCCNCCCNC(=O)c3cc(-c4ccccc4)nc4ccccc34)c2c1
inactive: [1]; [7] -14% | [2]; [7] -1% | [3]; [7] -5% | [3]; [8] 69% | [4]; [7] 30% | [5]; [7] -15% | [6]; [7] -11%
active: [1]; [8] 98% | [1]; at 50.0 µM 96.3% | [2]; [8] 87% | [2]; at 50.0 µM 93.9% | [3]; at 50.0 µM 95.2% | [4]; [8] 98% | [4]; at 50.0 µM 97.5% | [5]; [8] 97% | [5]; at 50.0 µM 94.2% | [6]; [8] 98% | [6]; at 50.0 µM 98.2%

NC1=CC(=O)c2ccccc2C1=O
inactive: [1]; [7] 18% | [2]; [7] 1% | [2]; [8] 48% | [2]; at 50.0 µM 62.3% | [3]; [7] 26% | [3]; [8] 57% | [4]; [7] 9% | [4]; [8] 33% | [4]; at 50.0 µM -1.65% | [5]; [7] 42% | [6]; [7] 31%
active: [1]; [8] 84% | [1]; at 50.0 µM 94.5% | [3]; at 50.0 µM 85.2% | [5]; [8] 93% | [5]; at 50.0 µM 93.8% | [6]; [8] 84% | [6]; at 50.0 µM 95.5%

CN(C)c1ccc(C(=C2C=CC(=[N+](C)C)C=C2)c2ccc(N(C)C)cc2)cc1 (tested in a mixture with another compound)
active: [1]; [7] 98% | [1]; [8] 90% | [1]; at 50.0 µM 87.5% | [2]; [7] 99% | [2]; [8] 93% | [2]; at 50.0 µM 88% | [3]; [7] 98% | [3]; [8] 95% | [3]; at 50.0 µM 89.7% | [4]; [7] 99% | [4]; [8] 95% | [4]; at 50.0 µM 87.7% | [5]; [7] 98% | [5]; [8] 93% | [5]; at 50.0 µM 88.5% | [6]; [7] 98% | [6]; [8] 91% | [6]; at 50.0 µM 86.5%

CCN(CC)CCNCc1ccccc1
inactive: [1]; [7] -157% | [1]; [8] -178% | [1]; at 50.0 µM -7.3% | [2]; [7] -49% | [2]; [8] -57% | [2]; at 50.0 µM -1.15% | [3]; [7] -64% | [3]; [8] -67% | [3]; at 50.0 µM 10.9% | [4]; [7] -62% | [4]; [8] -66% | [4]; at 50.0 µM 38.7% | [5]; [7] -70% | [5]; [8] -86% | [5]; at 50.0 µM 5.45% | [6]; [7] -139% | [6]; [8] -119% | [6]; at 50.0 µM 1.8%

O=S1(=O)CS(=O)(=O)OCCCO1
inactive: [1]; [7] 10% | [1]; [8] 10% | [1]; at 50.0 µM -15.7% | [2]; [7] 8% | [2]; [8] 8% | [2]; at 50.0 µM -32.8% | [3]; [7] 7% | [3]; [8] 15% | [3]; at 50.0 µM -23.4% | [4]; [7] 12% | [4]; [8] 9% | [4]; at 50.0 µM -9.45% | [5]; [7] 7% | [5]; [8] 7% | [5]; at 50.0 µM -30.1% | [6]; [7] 11% | [6]; [8] 16% | [6]; at 50.0 µM -59.5%

CCOP(=O)(OCC)/C(=C\NC(=S)N=Nc1c(O)[nH]c2ccccc12)C(=O)OC
inactive: [1]; [7] 29% | [1]; at 50.0 µM 19.6% | [2]; [7] 4% | [2]; at 50.0 µM 11.2% | [3]; [7] 6% | [3]; at 50.0 µM 7.85% | [4]; [7] 2% | [4]; [8] 67% | [4]; at 50.0 µM 46.1% | [5]; [7] -8% | [5]; [8] 62% | [5]; at 50.0 µM 13.8% | [6]; [7] 5% | [6]; at 50.0 µM 14.6%
active: [1]; [8] 81% | [2]; [8] 89% | [3]; [8] 83% | [6]; [8] 84%

From PubChem BioAssay (NCI)
